About 83,000 compounds went through this panel and 20% of them were active in at least one assay; those are over-represented in the sample as a whole.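 For each line, cells grew in 96-well plates with the test compound present at a single concentration for 48 hours.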
Assays:
Test in all cases: NCI-60 one-dose screen, 48 h (100 = growth as untreated, 0 = no growth, -100 = all killed)
Conditions in all cases: 10 µM unless noted; active = growth percent below 10; inactive = the rest
[1] = tested on: HT29 colon
[2] = tested on: SNB-75 CNS
[3] = tested on: SNB-19 CNS
[4] = tested on: U251 CNS
[5] = tested on: PC-3 prostate
[6] = tested on: SK-MEL-5 melanoma
[7] = tested on: UACC-62 melanoma
[8] = tested on: LOX IMVI melanoma
[9] = tested on: SK-MEL-28 melanoma

Measured: growth

CCc1c(C)c2ccc(O)c(-c3cc(-c4ccccc4)c(C#N)c(=O)[nH]3)c2oc1=O
inactive: [1] 125% | [2] 52.7% | [3] 108% | [4] 100% | [5] 107% | [6] 94.7% | [7] 77.3% | [8] 93.1% | [9] 107%

COc1ccc(NC(=O)c2sc3c(=O)[nH]c(C(F)(F)F)nc3c2C)cc1
inactive: [1] 103% | [2] 93.7% | [3] 112% | [4] 98.6% | [5] 90.5% | [6] 106% | [7] 98.9% | [8] 101% | [9] 109%

CC1=CCC2C1CC=C(C)C(CC[C@H]1[C@@](C)(O)CCC3OC(C)(C)[C@H](OC(=O)c4ccccc4)CC[C@@]31C)C2(C)C (stereo not given in full)
inactive: [1] 76.6% | [2] 75.9% | [3] 105% | [4] 61.2% | [5] 26.2% | [6] 79.9% | [7] 67.4% | [8] 67% | [9] 109%

N=C(N)c1ccc(NCCNc2ccc(C(=N)N)cc2)cc1
inactive: [1] 103% | [2] 101% | [3] 116% | [4] 89.8% | [5] 123% | [6] 82% | [7] 81.8% | [8] 86.8% | [9] 114%

COc1ccc(/C=N/NC(N)=S)c(OC)n1
inactive: [1] 93.4% | [2] 79.5% | [3] 102% | [4] 95.8% | [5] 105% | [6] 93.1% | [7] 96.8% | [8] 102% | [9] 98.5%

Source: PubChem BioAssay (NCI)
